D2 ag-1 – agonists of human D2 dopamine receptor; P14416; AID 485358; activation, % at 2 µM; hit rate 0.53% among 340,000; HEK293 T-REx D2 cells, calcium flux agonist mode;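 active = activation over 3 SD above normal in the single-dose calcium agonist read, cut at about 30% in these data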
Target sequence (P14416 whole entry, looked up): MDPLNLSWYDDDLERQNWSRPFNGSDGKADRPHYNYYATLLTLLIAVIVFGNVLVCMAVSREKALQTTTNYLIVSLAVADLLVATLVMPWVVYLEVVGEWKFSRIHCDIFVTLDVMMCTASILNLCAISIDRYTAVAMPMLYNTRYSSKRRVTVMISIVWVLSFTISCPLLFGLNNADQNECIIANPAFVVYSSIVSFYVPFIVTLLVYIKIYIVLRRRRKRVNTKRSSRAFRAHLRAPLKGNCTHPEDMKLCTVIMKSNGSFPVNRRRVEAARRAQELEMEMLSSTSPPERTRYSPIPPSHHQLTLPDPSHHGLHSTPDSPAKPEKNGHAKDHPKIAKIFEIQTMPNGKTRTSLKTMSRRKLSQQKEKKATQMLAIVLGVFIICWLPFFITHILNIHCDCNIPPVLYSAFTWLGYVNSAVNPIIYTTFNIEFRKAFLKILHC
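Agonism is scored from calcium flux in a force-coupled, inducible HEK293 cell line expressing D2, read kinetically for 180 s after compound addition against dopamine controls.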
D2 ag-2 – human D2 receptor agonism in beta-arrestin assay. P14416. DiscoveRx PathHunter D2 beta-arrestin, luminescence, 90 min; 100% = 57 uM dopamine signal. activation, % (concentration not given with the values). hit rate 0.084% among 360,000; in the data active = activation above about 40%
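DiscoveRx PathHunter D2 beta-arrestin cells (2,100/well) attached overnight, then compound-stimulated 90 min at 37 C in HBSS/10 mM HEPES/0.1% Tween-20 buffer; beta-galactosidase complementation read by luminescence after 1 h at ambient temperature. Dopamine 57 uM final (EC100) as control.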
D2 PAM-1 – positive allosteric modulators of human D2 dopamine receptor; AID 485347; HEK293 T-REx D2, calcium flux, EC20 dopamine potentiation; P14416; potentiation, % at 10 µM; hit rate 0.34% among 340,000;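 active = potentiation over 3 SD above the plate norm, cut at about 30% in these data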
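Using a no-wash calcium dye in inducible, force-coupled HEK293 Trex cells expressing D2, we tracked fluorescence each second for 180 s after compound, then for 180 s after EC20 dopamine to detect augmented signalling.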
D2 PAM-2 – human D2 receptor positive allosteric modulation; DiscoveRx D2 beta-arrestin cells, luminescence, 90 min; 100% = 57 uM dopamine signal; potentiation, % (concentration not given with the values); hit rate 0.23% among 360,000; AID 624464; in the data active = potentiation above about 50%
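PathHunter D2 cells, attached overnight at 37 deg C, received compound in DMSO plus dopamine at EC20 (50 nM final) for 90 min at 37 deg C. Beta-arrestin recruitment was read as luminescence after 1 h with detection reagent at ambient temperature.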
D2 antag – antagonists of human D2 dopamine receptor; P14416; HEK293 TREx D2 cells, calcium flux, dopamine EC80; inhibition, % at 10 µM; hit rate 2% among 340,000; AID 485344; in the data active = inhibition above about 30%; inactive = below that, where a call was filed
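Inhibition of EC80 dopamine-driven calcium flux, recorded kinetically, defines activity here; cells are a tetracycline-induced HEK293 T-REx line expressing force-coupled D2.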
Of the large screens only hits and unclear results are named; the others gave an inactive call; ! = repeats disagree. This is a sample that favours compounds with a hit; in the whole collection about 2.4% have one here.

O=S(=O)(c1ccc(Cl)cc1)N1CCN(c2ncccn2)CC1	none
Cc1ccccc1NC(=O)c1c(O)c2cccc3c2n(c1=O)CCC3	D2 antag 47 (no result: D2 ag-2, D2 PAM-2)
CCc1ccc(NC(=O)C(=O)NCCN2CCN(C(=O)c3ccc(OC)cc3)CC2)cc1	none (no result: D2 ag-1, D2 PAM-1, D2 antag)
CC(C)N1CCN(Cc2cccs2)CC1CCO (stereo not given)	none (no result: D2 ag-1, D2 PAM-1, D2 antag)
COc1ccc(S(=O)(=O)CCc2nc3ccccc3s2)cc1	D2 antag 59
CC1(Oc2ccc(CC#N)cc2)CCN(Cc2ccc(-n3ccnc3)cc2)C1 (stereo not given)	none (no result: D2 ag-1, D2 PAM-1, D2 antag)
Cc1cc(C)nc(Sc2ccc([N+](=O)[O-])cc2[N+](=O)[O-])n1	D2 PAM-2 70
Cc1ccc(N2C(=O)C(Cl)=C(Nc3c(C)n(C)n(-c4ccccc4)c3=O)C2=O)cc1	D2 antag 32
COC(=O)c1sc2cccc(F)c2c1S(=O)(=O)Nc1cc(OC)cc(OC)c1	none (no result: D2 ag-2, D2 PAM-2, D2 antag)
Cc1cc(NC(=O)CN2CC(C)OC(C)C2)n(-c2nc3ccccc3s2)n1 (stereo not given)	D2 antag 34
COc1ccc(-c2noc(-c3ccc(NCc4ccc(C)cc4)c([N+](=O)[O-])c3)n2)cc1OC	none (no result: D2 ag-1, D2 ag-2, D2 PAM-2, D2 antag)
O=C(CC1SC(=O)N(c2ccccc2)C1=O)Nc1ccc(Br)cc1 (stereo not given)	none
CCCOC(=O)c1ccc(NC(=O)c2nc3nc(C)cc(C)n3n2)cc1	D2 PAM-1 31
O=C1CCc2cc(S(=O)(=O)NC(C(=O)Nc3cccc(F)c3)c3ccccc3)ccc2N1 (stereo not given)	none (no result: D2 ag-2, D2 PAM-2, D2 antag)
Cc1ccc(NC(=O)C(C)N2CCCC2)cc1Cl (stereo not given)	D2 antag 33.1
NC(=O)C1=C[C@H](c2ccc3c(c2)OCO3)C[C@H](OCc2ccc(CO)cc2)O1	D2 antag 33
Cc1ccccc1CN(C)CC(=O)Nc1ccccc1Oc1ccccc1	D2 antag 42.8
Cn1c(CC(=O)NNC(=O)c2ccc(F)cc2Cl)nc2ccccc21	none
Cc1ccccc1OCCCCCNCCO	none
CC1Cc2ccccc2N1C(=O)COC(=O)c1ccco1 (stereo not given)	none (no result: D2 ag-1, D2 PAM-1, D2 antag)
S=C(NCCc1ccccc1)N1CCc2ccccc2C1	D2 antag 40.8
Nc1c(Cl)ncnc1NCCO	none
Cc1ccc(C)c(N2CCN(CCCNC(=O)CCn3c(=O)c4cccn4c4cccnc43)CC2)c1	none
Cc1c2cnn(-c3ccccc3)c(=O)c2c(C)n1C(C)C(=O)Nc1ccccc1C(F)(F)F (stereo not given)	none (no result: D2 ag-2, D2 PAM-2, D2 antag)
O=C(CNC(=O)C12CC3CC(CC(C3)C1)C2)N/N=C\c1ccco1	D2 PAM-2 79.7
CCCn1c(SCC(=O)c2ccc3c(c2)OCCO3)n[nH]c1=O	none
Cc1ccc(S(=O)(=O)N2CCCCC2)cc1C(=O)NC1CCCCC1	D2 PAM-1 41.6
Cc1cccc(NC(=O)c2cn(-c3ccccc3)nc2-c2ccccc2)c1	D2 antag 40
Cc1nc2sc(C(c3ccco3)N3CCN(C(c4ccccc4)c4ccccc4)CC3)c(O)n2n1 (stereo not given)	D2 PAM-1 33
Cc1cc(C)c(NC(=O)C(C)Sc2nnc(-c3ccco3)n2-c2ccccc2)c(C)c1 (stereo not given)	none (no result: D2 ag-2, D2 PAM-2)
COc1ccccc1OCC(=O)NNC(=O)c1cccs1	none
O=C(CN1CCN(c2ccccn2)CC1)Nc1ccc(OC(F)(F)F)cc1	none
CCC1=Nc2cc(C(=O)N3CCC(C)CC3)ccc2Sc2ccc(C)cc21	none (no result: D2 ag-2, D2 PAM-2, D2 antag)
CCOc1ccc(S(=O)(=O)N2CCN(S(=O)(=O)c3ccc(C(C)=O)cc3)CC2)cc1	D2 antag 36
Nc1cc(S(=O)(=O)N2CCCCC2)ccc1N1CCOCC1	D2 antag 31.5
Cc1cccc(C)c1NC(=O)CNC(=O)CN1C(=O)NC2(CCc3ccccc32)C1=O (stereo not given)	D2 antag 33
CCCCC(CC)CNC(=O)c1ccc2c(=O)n(CCOC)c(=O)[nH]c2c1 (stereo not given)	none (no result: D2 ag-2, D2 PAM-1, D2 PAM-2, D2 antag)
Cc1c(Cl)cccc1NC(=S)NC1CCN(Cc2ccccc2)CC1	D2 antag 85
COc1ccc(OC)c(NC(=O)C2CC(=O)n3ncnc3N2)c1 (stereo not given)	D2 PAM-1 33.3
Cc1cccc(C)c1NC(=O)N1C2CCCC1CC(NC(=O)C(C)(C)C)C2 (stereo not given)	D2 antag 38
CCOC(=O)c1c(NC(=O)COc2ccc(Cl)cc2Cl)sc2c1CCCCC2	none (no result: D2 ag-2, D2 PAM-2, D2 antag)
O=C(c1ccc(F)cc1)N(NC(=O)C(O)(c1ccccc1)c1ccccc1)c1ccccc1	D2 antag 39.7
